{"source": "the OligoGym collection"}
{"molecular_target": "PHF23", "assay": "pooled miR-30 sensor sort-seq; sequence = guide strand", "conditions": "shRNA"}
{"sequence": "TTCTTAATCTTAGCACAGGAGA", "sensor-assay potency score (higher = more potent)": -1.04}
{"sequence": "TAACATGTGATCAGATCCCATG", "sensor-assay potency score (higher = more potent)": -0.921}
{"sequence": "TTTAACTTCCGCTTCTTGCTCT", "sensor-assay potency score (higher = more potent)": 0.601}
{"molecular_target": "PHF8", "assay": "pooled miR-30 sensor sort-seq; sequence = guide strand", "conditions": "shRNA"}
{"sequence": "TTCTGCTTGAACGATGACCTGT", "sensor-assay potency score (higher = more potent)": 0.147}
{"sequence": "TTGAGCTGCATCTCGATGTTAA", "sensor-assay potency score (higher = more potent)": -0.768}
{"sequence": "TTTCACAAAATCACCAAGCTTC", "sensor-assay potency score (higher = more potent)": 0.0269}
{"sequence": "TTTGCTATCTTGGTTCGCCGAG", "sensor-assay potency score (higher = more potent)": -0.492}
{"sequence": "TTGGATAAACTCTTCACCCTTT", "sensor-assay potency score (higher = more potent)": 0.593}
{"sequence": "TTCAACACCAACACAACTGCCA", "sensor-assay potency score (higher = more potent)": 0.225}
{"sequence": "TTCCAAACTAATGACATTGAGG", "sensor-assay potency score (higher = more potent)": -0.716}
{"sequence": "TCACACTCGATCATGAAGCGGG", "sensor-assay potency score (higher = more potent)": 0.234}
{"sequence": "AACACTTGTAGCACTTGTCCAC", "sensor-assay potency score (higher = more potent)": -0.0267}
{"sequence": "TTTGTCAGAACCAACATAGTGT", "sensor-assay potency score (higher = more potent)": 0.088}
{"sequence": "TTGCTATCTTGGTTCGCCGAGA", "sensor-assay potency score (higher = more potent)": -0.723}
{"sequence": "TTGCTTTCTGGAAAGAGCCTGT", "sensor-assay potency score (higher = more potent)": -0.163}
{"molecular_target": "PIK3AP1", "assay": "pooled miR-30 sensor sort-seq; sequence = guide strand", "conditions": "shRNA"}
{"sequence": "TTAAGGTCAACAGTCATGCTAT", "sensor-assay potency score (higher = more potent)": -0.337}
{"sequence": "TTGTCATCATATCTTCTTCTTC", "sensor-assay potency score (higher = more potent)": -0.605}
{"sequence": "TTCGATTAAGTCTTCATCCTTT", "sensor-assay potency score (higher = more potent)": 0.829}
{"sequence": "TAGCCGTTTAAGATTTTCCTGC", "sensor-assay potency score (higher = more potent)": -0.144}
{"sequence": "TTCTTCAGTCCATACTTCGCAG", "sensor-assay potency score (higher = more potent)": -0.885}
{"sequence": "TTTAATGTGACTCTTGAGCATG", "sensor-assay potency score (higher = more potent)": -0.893}
{"sequence": "TTCCTCTTTAATGTGACTCTTG", "sensor-assay potency score (higher = more potent)": -0.151}
{"sequence": "TTACTTGTGCTACTTGCTGTGC", "sensor-assay potency score (higher = more potent)": -0.439}
{"sequence": "TTGCCTTCTAAAAACTTGCGGA", "sensor-assay potency score (higher = more potent)": -0.361}
{"sequence": "TAGACGATGAGGATGTCGCATC", "sensor-assay potency score (higher = more potent)": -0.908}
{"sequence": "TACTCGTCGATGAACTGCCGCA", "sensor-assay potency score (higher = more potent)": -0.193}
{"sequence": "AAGTCTAGGAACTCCTCGCTGT", "sensor-assay potency score (higher = more potent)": 0.0251}
{"molecular_target": "PIK3R4", "assay": "pooled miR-30 sensor sort-seq; sequence = guide strand", "conditions": "shRNA"}
{"sequence": "TAAACTAGTCAAGTACATCTTA", "sensor-assay potency score (higher = more potent)": 0.418}
{"sequence": "TATCTGAAAAATAACTCTCTAC", "sensor-assay potency score (higher = more potent)": -0.529}
{"sequence": "TTCCTTTAAAACACTGAGCAGA", "sensor-assay potency score (higher = more potent)": -0.752}
{"sequence": "TTATTTTCATATCTGAGCCAGC", "sensor-assay potency score (higher = more potent)": -0.787}
{"sequence": "TTCAATTTTATTTAGCACTTGT", "sensor-assay potency score (higher = more potent)": 0.585}
{"sequence": "TTTTGTAGCAGTCCTAACTGGC", "sensor-assay potency score (higher = more potent)": -0.0245}
{"sequence": "TTGTCTCGCACATACTGCCTAA", "sensor-assay potency score (higher = more potent)": -0.86}
{"sequence": "TAGCAAAGTAACAACTTTCTGC", "sensor-assay potency score (higher = more potent)": 0.5}
{"sequence": "TTTTATTTAGCACTTGTTCAGG", "sensor-assay potency score (higher = more potent)": -0.266}
{"sequence": "TAATAGCTTACAACCATCTTTT", "sensor-assay potency score (higher = more potent)": -0.784}
{"sequence": "TTACAGTAGACATCAGCTGTAC", "sensor-assay potency score (higher = more potent)": 0.0221}
